The values below come from PubChem BioAssay.

Activity calls are given as the source filed them.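 How the source made its calls, unless noted: active means visual image review flags a hit and inhibition of aggregation exceeds 20%; inconclusive means visual hit but inhibition at or below 20%; inactive means no hit on visual image review.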

Assay [1] can be described thus: inhibitors of TNFa-induced NFkB p65 translocation, primary screen, imaging, HUVEC, MLSMR starter and 10KST1 sets (AID 438;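 active means inhibition above 20% together with a positive visual image hit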;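 further: compound added about 3h40 before a 20 min TNFalpha stimulation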;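 on inhibition: signal is the nuclear over cytoplasmic p65 intensity ratio per well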). The note with it: HUVEC TNFa-induced p65 nuclear translocation; cell count: measured here: nuclei count (cytotoxicity indicator), at 2.08 µM; inhibition: at 2 µM, stronger effect = higher value, 0% TNFa-plus-vehicle, 100% no-TNFa wells.
A short description of assay [2]: reduction of polyQ htt aggregates in cells – imaging, exon1htt(103Q)mCFP cells, high-content imaging, primary screen (AID 483).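 Further: compound exposure lasted 3 days before fixation.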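 On nuclei count: percent of the per-plate median nuclei count of sample wells.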 The note with it: exon1htt(103Q)mCFP cell line, aggregate imaging, at 2 µM; inhibition of aggregation: stronger effect = higher value; nuclei count: measured here: cell count, toxicity.
Assay [3] in a line: endothelial E-selectin expression blockers – imaging, HUVEC, immunofluorescence, MLSMR starter and 10KST1 sets, primary screen (AID 487;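 active means visually confirmed hit in the image check and inhibition above 20%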;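 on inhibition: signal is fraction of cell area covered by stained E-selectin grains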;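 on nuclei count: 100% = median nuclei count of all wells on the same plate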). The note with it: HUVEC TNFalpha-induced E-selectin immunofluorescence imaging, at 2 µM; inhibition: stronger effect = higher value; nuclei count: measured here: cell number, toxicity.
For assay [4], the target named is Voltage-gated potassium channel subunit beta-2 (Rattus norvegicus) (UniProt P62483). Kind of assay: inhibitors of rat Kvbeta2 reductase activity – biochemical, NADPH fluorescence, primary screen (AID 622;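 active means fluorescence slope higher than the sample average by over 3 SD, cut at about -0.22 in these data, passing the limit was not always enough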;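 further: slope of raw intensity against log time taken from 70 to 1610 s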). The note with it: recombinant KvBeta, 4-cyanobenzaldehyde reduction, at 10 µM, stronger effect = higher value.
Assay [5] has the same target. Kind of assay: enhancers of rat Kvbeta2 NADPH turnover – biochemical, NADPH fluorescence, primary screen (AID 623;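 active means NADPH fluorescence slope more negative than the mean of all samples by about 3 SD, 99.7% confidence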;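 further: fluorescence intensity change per second fitted from 20 to 320 s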). The note with it: Recombinant KvBeta, NADPH fluorescence decrease slope, 10 min; at 10 µM; stronger effect = lower value.
Assay [6] has as its target Alpha-2C adrenergic receptor (Homo sapiens) (UniProt P18825). Kind of assay: compounds altering alpha2C-coupled GIRK flux – cell-based, HEK293 alpha2C/GIRK1/2, thallium flux, primary screen (AID 624;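 active means fluorescence slope after compound addition differing from the mean of all screened samples at 99.7% confidence, in either direction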;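 further: slope of fluorescence ratio to pre-addition baseline per second over 15 to 24 s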). The note with it: thallium flux BTC fluorescence, at 10 µM, actives lie on both sides.
Assay [7] is described as follows: blockers of RIG-like receptor reporter activation – cell-based, Sendai virus stimulus, luciferase, 10K MLSCN set, TLR/RLR signaling modifier project, primary screen (AID 602276;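 active means inhibition at or above 50% at 10 µM; inactive means inhibition below 50%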;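 further: firefly luciferase from ISG56 promoter only with Renilla not read in this screen; 0% = Sendai virus plus DMSO and 100% = medium plus DMSO without virus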). The note with it: HEK293 RL24 IRF3 luciferase reporter, at 10 µM, stronger effect = higher value. On the technique in general: Reporter assays use an easily measured gene product as a stand-in for the process of interest.

A short description of assay [8]: TLR3 IRF3 reporter activation blockers – cell-based, poly I:C stimulus, luciferase, 10K MLSCN set, primary screen (AID 602277;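 active means inhibition of the reporter signal at or above 50%; inactive means inhibition below 50%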). The note with it: HEK293-TLR3 RL24 IRF3 luciferase reporter, at 10 µM, stronger effect = higher value.

Chain of Voltage-gated potassium channel subunit beta-2 (Rattus norvegicus) (P62483 whole entry, looked up): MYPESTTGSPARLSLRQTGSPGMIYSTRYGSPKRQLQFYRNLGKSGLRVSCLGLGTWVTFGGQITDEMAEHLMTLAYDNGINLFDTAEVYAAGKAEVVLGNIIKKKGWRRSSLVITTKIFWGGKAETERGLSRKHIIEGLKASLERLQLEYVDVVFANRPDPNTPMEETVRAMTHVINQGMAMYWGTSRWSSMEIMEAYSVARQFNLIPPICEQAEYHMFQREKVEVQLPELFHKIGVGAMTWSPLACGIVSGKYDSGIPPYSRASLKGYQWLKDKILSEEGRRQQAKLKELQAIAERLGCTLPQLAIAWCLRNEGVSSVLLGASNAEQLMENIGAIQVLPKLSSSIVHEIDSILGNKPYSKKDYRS
Chain of Alpha-2C adrenergic receptor (Homo sapiens) (P18825 whole entry, looked up): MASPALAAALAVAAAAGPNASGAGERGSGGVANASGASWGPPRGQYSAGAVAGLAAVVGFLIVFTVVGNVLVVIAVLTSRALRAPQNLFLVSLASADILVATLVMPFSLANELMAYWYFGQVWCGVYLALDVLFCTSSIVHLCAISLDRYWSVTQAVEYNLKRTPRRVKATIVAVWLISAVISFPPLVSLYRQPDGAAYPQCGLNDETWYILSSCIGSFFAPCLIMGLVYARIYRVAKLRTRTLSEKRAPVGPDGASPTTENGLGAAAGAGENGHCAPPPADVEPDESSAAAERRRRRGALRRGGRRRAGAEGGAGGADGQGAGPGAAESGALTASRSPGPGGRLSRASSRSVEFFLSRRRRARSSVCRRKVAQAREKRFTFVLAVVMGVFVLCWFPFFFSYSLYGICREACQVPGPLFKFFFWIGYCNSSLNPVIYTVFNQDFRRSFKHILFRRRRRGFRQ

The term inhibition denotes the change of the read-out against control, counted positive when it falls. With `COC(=O)c1sc(N)c(C(=O)OC)c1COC(=O)C1CC(=O)N(Cc2ccco2)C1` (centres undefined), the cell count in assay [1] came out at 303. Further, the inhibition is -1.9% (inactive) in assay [1], -45.6% (inactive) in assay [3], 15.8% (inactive) in assay [7] and 11.9% (inactive) in assay [8]. Further, the inhibition of aggregation in assay [2] was -1.7% (inactive). Moreover, the nuclei count in assay [2] stood at 100%; in assay [3], 124%. Further, the fluorescence slope in assay [4] was -0.265 (inactive). The NADPH fluorescence slope in assay [5] was -4.3e-05 (inactive). Besides, the slope in assay [6] was 0.00671 (inactive).

For the molecule `COCCNC(=O)CCCCCN1C(=O)CCC1=O`, the cell count in assay [1] was 221. The inhibition was -7.7% (inactive) in assay [1], 25.1% (inactive) in assay [3], 11.6% (inactive) in assay [7] and 24.9% (inactive) in assay [8]. Besides, in assay [2], the inhibition of aggregation was -8.5% (inactive). For the same molecule, the values for the nuclei count in assay [2] and in assay [3] were 85.3% and 71.9%, respectively. Besides, the fluorescence slope in assay [4] was -0.595 (inactive). The NADPH fluorescence slope in assay [5] is -5.1e-05 (inactive). In addition, the slope in assay [6] was 0.00625 (inactive).

For `Cc1cccc(OCc2nc(C#N)c(NCCN(C)C)o2)c1`, in assay [1], the cell count is 628. Further, the inhibition in assay [1] is -2.9% (inactive); in assay [3] it was -27.6% (inactive); in assay [7], 9.05% (inactive); in assay [8] it was 28.8% (inactive). In addition, in assay [2], the inhibition of aggregation was -1.8% (inactive). In addition, the nuclei count in assay [2] is 102%; in assay [3] it was 105%. For the same molecule, in assay [4], the fluorescence slope was -0.514 (inactive). Besides, the NADPH fluorescence slope in assay [5] was -3.5e-05 (inactive). Moreover, the slope in assay [6] is 0.00503 (inactive).

Take `O=C(CCC(=O)N(c1cccc(F)c1)C(C(=O)NC1CCCC1)c1ccncc1)Nc1cccnc1` (centres undefined): in assay [1], the cell count is 465. The inhibition in assay [1] is 0.6% (inactive); in assay [3], -32.3% (inactive); in assay [7] it was 18.8% (inactive); in assay [8], 20.4% (inactive). The inhibition of aggregation in assay [2] is -8.2% (inactive). For the same molecule, the nuclei count is 70.3% in assay [2] and 108% in assay [3]. Besides, in assay [4], the fluorescence slope was -0.5 (inactive). Besides, in assay [5], the NADPH fluorescence slope is -3.7e-05 (inactive). In addition, the slope in assay [6] is 0.00449 (inactive).

Turning to `COc1ccc(S(=O)(=O)Cc2ccc(C(=O)N3CCOCC3)o2)cc1`, in assay [1], the cell count turned out to be 551. The inhibition in assay [1] was -0.2% (inactive); in assay [3] it was -79.8% (inactive); in assay [7], 8.1% (inactive); in assay [8], 19.3% (inactive). In assay [2], the inhibition of aggregation was -10.7% (inactive). Moreover, the nuclei count in assay [2] was 93%; in assay [3], 105%. For the same molecule, in assay [4], the fluorescence slope is -0.615 (inactive). Also, in assay [5], the NADPH fluorescence slope is -2.5e-05 (inactive). Further, the slope in assay [6] was 0.0067 (inactive).

With `O=C(CSc1nc(O)cc(=O)n1-c1ccccc1)N1CCCCC1`, the cell count in assay [1] was found to be 635. In addition, the inhibition in assay [1] was -8.1% (inactive); in assay [3] it was -85.5% (inactive); in assay [7] it was 12.3% (inactive); in assay [8], 21% (inactive). The inhibition of aggregation in assay [2] was -16.4% (inactive). Moreover, the nuclei count in assay [2] is 103%; in assay [3], 109%. The fluorescence slope in assay [4] was -0.536 (inactive). Further, in assay [5], the NADPH fluorescence slope was -5.1e-05 (inactive). In addition, the slope in assay [6] was 0.00543 (inactive).

As to `CCCc1[nH]nc2c1C(c1cn[nH]c1-c1ccc(F)cc1)C(C#N)=C(N)O2` (centres undefined), in assay [1], the cell count amounted to 438. Besides, the inhibition in assay [1] is -8.3% (inactive); in assay [3] it was -43.7% (inactive); in assay [7], 18.7% (inactive); in assay [8] it was 23.5% (inactive). Also, the inhibition of aggregation in assay [2] is 11.7% (inactive). Further, the nuclei count was determined as 89.8% in assay [2] and 137% in assay [3]. The fluorescence slope in assay [4] is -0.38 (inactive). Further, the NADPH fluorescence slope in assay [5] was -0.000105 (inactive). In addition, in assay [6], the slope was 0.00672 (inactive).

Take `COc1ccc(-c2nc(CCNC(=O)c3ccco3)cs2)cc1OC`: the cell count in assay [1] was found to be 696. The inhibition in assay [1] is -9.6% (inactive); in assay [3], -4% (inactive); in assay [7] it was 22.7% (inactive); in assay [8], -5.2% (inactive). Also, the inhibition of aggregation in assay [2] is -8.9% (inactive). In addition, the nuclei count in assay [2] amounted to 102%; in assay [3] it was 114%. The fluorescence slope in assay [4] was -0.524 (inactive). The NADPH fluorescence slope in assay [5] was -2.4e-05 (inactive). The slope in assay [6] is 0.00779 (inactive).

For `OC1(c2cccc(C(F)(F)F)c2)CCNCC1`, in assay [1], the cell count is 370. Besides, the inhibition was 1.4% (inactive) in assay [1], -19% (inactive) in assay [3], 18.9% (inactive) in assay [7] and 22.1% (inactive) in assay [8]. Besides, the inhibition of aggregation in assay [2] is -1.7% (inactive). Also, the figures for the nuclei count in assay [2] and in assay [3] were 106% and 118%, respectively. Also, the fluorescence slope in assay [4] is -0.281 (inactive). Besides, the NADPH fluorescence slope in assay [5] was 2.4e-05 (inactive). For the same molecule, the slope in assay [6] was 0.007 (inactive).

With `COc1ccc(N2CCN(C(=O)CCNS(=O)(=O)c3ccc(Br)s3)CC2)cc1`, in assay [1], the cell count was determined as 338. Further, the inhibition in assay [1] was 2.9% (inactive); in assay [3] it was -297% (inactive); in assay [7], 7.87% (inactive); in assay [8], 12.4% (inactive). For the same molecule, in assay [2], the inhibition of aggregation was -0.1% (inactive). The nuclei count turned out to be 101% in assay [2] and 108% in assay [3]. Moreover, the fluorescence slope in assay [4] was -0.423 (inactive). The NADPH fluorescence slope in assay [5] is -0.000118 (inactive). For the same molecule, in assay [6], the slope is 0.00529 (inactive).

For `Cc1cc(C)nc(N2CCC(C(=O)Nc3ccc4c(c3)CCC4)CC2)n1`, the cell count in assay [1] was 338. Besides, the inhibition in assay [1] was 6.3% (inactive); in assay [3] it was -103% (inactive); in assay [7], 5.67% (inactive); in assay [8] it was 24.8% (inactive). Also, the inhibition of aggregation in assay [2] was 17.6% (inactive). The nuclei count in assay [2] amounted to 92%; in assay [3] it was 120%. Besides, the fluorescence slope in assay [4] was -0.405 (inactive). For the same molecule, the NADPH fluorescence slope in assay [5] is -6.3e-05 (inactive). In assay [6], the slope is 0.00372 (inactive).

With `COc1ccc2c(=O)c3c(=O)n(Cc4ccco4)c(-c4cc(OC)c(OC)c(OC)c4)nc3oc2c1`, in assay [1], the cell count worked out at 483. Also, the inhibition in assay [1] is -9.2% (inactive); in assay [3], -11.9% (inactive); in assay [7], 3.4% (inactive); in assay [8] it was -1.04% (inactive). Moreover, in assay [2], the inhibition of aggregation was -28.3% (inactive). The nuclei count came to 96.6% in assay [2] and 121% in assay [3]. Moreover, in assay [4], the fluorescence slope is -0.525 (inactive). The NADPH fluorescence slope in assay [5] was 5.6e-06 (inactive). In assay [6], the slope was 0.00457 (inactive).

Consider `Cc1ccccc1NS(=O)(=O)c1cc(C(=O)N2CCCC2)ccc1C`, for which the cell count in assay [1] came out at 481. Moreover, the inhibition was -7.1% (inactive) in assay [1], 9.5% (inactive) in assay [3], -10.7% (inactive) in assay [7] and 6.74% (inactive) in assay [8]. Besides, the inhibition of aggregation in assay [2] is 16.1% (inactive). The nuclei count in assay [2] was found to be 86.1%; in assay [3], 94.2%. For the same molecule, the fluorescence slope in assay [4] was -0.601 (inactive). Further, the NADPH fluorescence slope in assay [5] was -3.9e-05 (inactive). Also, the slope in assay [6] is 0.00473 (inactive).

Turning to `O=C(CSc1nnc(C2COc3ccccc3O2)o1)N1CCCc2ccccc21` (centres undefined), the cell count in assay [1] came to 438. The inhibition is -1.8% (inactive) in assay [1], -80.9% (inactive) in assay [3], 12.5% (inactive) in assay [7] and 34.9% (inactive) in assay [8]. Further, the inhibition of aggregation in assay [2] is 0.8% (inactive). For the same molecule, the nuclei count turned out to be 87.9% in assay [2] and 136% in assay [3]. In addition, the fluorescence slope in assay [4] was -0.298 (inactive). Moreover, the NADPH fluorescence slope in assay [5] was -4e-06 (inactive). Moreover, in assay [6], the slope was 0.00363 (inactive).
